Tests used:
[1] = molecular target: T1, Aspartate--tRNA(Asp/Asn) ligase (Mycobacterium tuberculosis (strain ATCC 25618 / H37Rv)) (UniProt P9WFW3); experiment: Assay for Asp RNA synthetase-1 from Mycobacterium tuberculosis; type: functional; set-up: scale not given: direction of the effect not stated beside the values; conditions: 30 µM; further: in the data most compounds retested in dose-response had high values
T1 sequence (whole entry): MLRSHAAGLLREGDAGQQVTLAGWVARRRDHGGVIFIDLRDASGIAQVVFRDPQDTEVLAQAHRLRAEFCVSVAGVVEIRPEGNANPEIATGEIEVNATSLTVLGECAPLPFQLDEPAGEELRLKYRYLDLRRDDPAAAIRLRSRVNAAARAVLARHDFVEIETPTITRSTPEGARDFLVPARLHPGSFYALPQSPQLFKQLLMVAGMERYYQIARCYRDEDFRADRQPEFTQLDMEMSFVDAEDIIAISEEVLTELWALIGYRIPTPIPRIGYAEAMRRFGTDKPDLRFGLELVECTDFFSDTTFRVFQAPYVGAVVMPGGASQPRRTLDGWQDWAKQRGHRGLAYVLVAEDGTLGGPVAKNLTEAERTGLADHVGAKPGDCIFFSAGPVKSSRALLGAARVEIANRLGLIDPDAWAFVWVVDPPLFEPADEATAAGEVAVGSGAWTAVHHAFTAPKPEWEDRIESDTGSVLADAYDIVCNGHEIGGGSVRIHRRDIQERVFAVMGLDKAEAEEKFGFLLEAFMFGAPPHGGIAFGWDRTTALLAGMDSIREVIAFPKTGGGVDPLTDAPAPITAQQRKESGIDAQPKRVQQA

[2] = molecular target: Shiga toxin 2 (Escherichia coli O157:H7) (UniProt P09385+P09386); experiment: E. coli 0.157:H7 Shiga Toxin SOP - stx2 screening assay; type: functional; set-up: scale not given: direction of the effect not stated beside the values; conditions: 30 µM

| SMILES | Percent Effect [1] | Percent Effect [2] |
| --- | --- | --- |
| Cc1cc(C)n(CC2CN(CCOc3cccc(F)c3)CCO2)n1 (stereo not given) | 3.93% | 36.7% |
| CC(=O)Nc1nc(CN2CCCCC2Cn2cccn2)cs1 (stereo not given) | 8.39% | -4.08% |
| O=C(c1ccc(C2CCCO2)s1)N1Cc2ccccc2C1 (stereo not given) | 0.948% | -61.8% |
| CN1N=C(C(=O)N2CCCC(CCc3c(F)cccc3F)C2)CCC1=O (stereo not given) | -2.6% | 9.43% |
| Cc1ccc([C@@H]2CN(C(=O)c3cccnn3)C[C@H]2NC(=O)C2CC2)cc1 | -3.85% | 29.5% |
| CCOc1cccc(C(=O)N2CCN(c3nccc(OC)n3)CC2)c1 | 7.36% | 22.4% |
| COc1ccc(NC(=O)NC(C)c2nc[nH]n2)cc1 (stereo not given) | -1.71% | 5.29% |
| O=C(Nc1cccc(CNCc2cccs2)c1)C1CCCC1 | 1.74% | 13% |
| Clc1ccc2cccnc2c1CN1CCCC(Cn2cncn2)C1 (stereo not given) | -1.86% | -6.27% |
| O=C(N[C@@H]1CN(c2ncccn2)[C@@H]2CCCO[C@@H]21)c1cnccn1 | 7.31% | 2.14% |
| CS(=O)(=O)CCC(=O)Nc1cnn(-c2ccccc2Cl)c1 | -3.18% | -52.3% |
| CCn1cnnc1C1CCN(C(=O)c2ccc(C(=O)OC)s2)CC1 | -7.04% | 7.28% |
| CCCN(CCO)C(=O)C1CCC(=O)N(CCc2ccc(Cl)cc2)C1 (stereo not given) | -4.04% | 18% |
| Fc1cnc(N2CCC3(COCc4cnc(NCC5CC5)nc43)C2)nc1 (stereo not given) | 1.39% | 2.48% |
| COc1c(CNCc2cnn(C)c2)c(C(C)C)nn1C | -1.63% | 6.94% |
| CCCn1nc(C)c(CNC(=O)C2COc3c(cccc3OC)C2)c1C (stereo not given) | 0.114% | -6.29% |
| CN(Cc1ccco1)C[C@H]1OC[C@@H]2CCN(Cc3nccs3)C[C@@H]21 | 4.31% | -45.7% |
| CC(C)c1nnc(NC(=O)NCc2ccc(CO)c(F)c2)s1 | 1.21% | 0.535% |
| COc1ccc(C[C@H]2CN(C(=O)CN(C)C)CC[C@H]2OC)cc1 | 0.341% | -5.78% |
| CC(C)c1nc2c(n1C)CCN(Cc1nc(-c3ccsc3)no1)C2 | -3.99% | -3.44% |
| CN(C)C[C@H]1OC[C@@H]2CCN(C(=O)c3ccco3)C[C@@H]21 | -2.13% | -9.03% |
| Cc1ccc(CNC(C)c2ccc3[nH]c(=O)[nH]c3c2)s1 (stereo not given) | 1.6% | -1.3% |
| Cc1noc(CCCC(=O)NC(C)c2cccnc2)n1 (stereo not given) | -0.922% | 31.2% |
| CC1(C)Cc2ccccc2-c2nc(NCCO)[nH]c(=O)c21 | 3.08% | 0.00332% |
| O=C(NCc1cccc2cccnc12)N1CCC(n2cncn2)CC1 | -6.04% | 8.18% |

| SMILES | Percent Effect [1] | Percent Effect [2] |
| --- | --- | --- |
| Cc1cnn(CC2CCCCN2C(=O)c2ccc3[nH]nnc3c2)c1 (stereo not given) | 0.548% | 30.9% |
| COC(=O)CS(=O)(=O)CCC(=O)N1CCCC1c1ccsc1 (stereo not given) | -1.34% | -0.403% |
| NC(=O)CN1CCC(C(=O)N2CCCC(OCc3cccnc3)C2)CC1 (stereo not given) | -13.4% | 18% |
| Cn1c(NCC(O)c2ccc(F)cc2F)c(C#N)c(=O)n(C)c1=O (stereo not given) | -5.91% | -8.41% |
| CCOc1nnc(CN(C)CC2CCCN2c2cccnn2)s1 (stereo not given) | -1.14% | -14.4% |
| CCCc1cc(CNC(=O)C2CCOc3ccccc3C2)on1 (stereo not given) | 2.59% | 17.5% |
| CC(O)CN1CCC(CNCc2ccccc2OC(F)(F)F)CC1 (stereo not given) | -1.43% | 5.19% |
| COc1ccc2c(c1)CCN(CCC(=O)O)CC2 | 3.94% | -33.8% |
| OCC1CCCCN1c1ccc(-c2nc(-c3ccccc3F)no2)cn1 (stereo not given) | -6.87% | -36.1% |
| Cc1nc(C)c2c(n1)CCN(C(=O)CC1CC1)CC2 | -2.64% | -5.99% |
| Cc1ccccc1C(=O)N1CCC(n2nnc3cc(F)ccc32)CC1 | -5.01% | -1.06% |
| CCc1nc(CC(=O)NCC(Cc2ccc(F)cc2)C(N)=O)cs1 (stereo not given) | 1.14% | 3.77% |
| O=C(c1cccc(F)c1)N1CCN2C[C@H](OCc3cccnc3)C[C@H]2C1 | -1.22% | -4.11% |
| O=C(CCc1ccccc1)Nc1ncccc1OC(F)F | -3.26% | -5.61% |
| Cc1nc(CNC(C)c2ccc(OCC(=O)NC3CC3)cc2)cs1 (stereo not given) | 2.43% | -66.5% |
| O=C(CN1CCCC1Cn1cncn1)NC(C1CC1)C1CC1 (stereo not given) | 2.42% | -2.93% |
| O=C(NCCNc1ncccn1)c1ccc(-c2ccco2)[nH]c1=O | 6.93% | 10.7% |
| O=C(c1ccc(Br)o1)N1CCCCC1Cn1cccn1 (stereo not given) | 4.78% | -8.55% |
| CCN(CC)C(=O)CCNC(=O)N1CCC(c2ccccc2)C1 (stereo not given) | -1.42% | -20.3% |
| Cc1cc(N2CCCN(C(=O)Cc3ccc(O)c(Cl)c3)CC2)ccn1 | 1.92% | -29.5% |
| COc1nc2c(cc1C(=O)N1C[C@H](N)C[C@H]1C(=O)NC(C)C)CCC2 | -4.9% | 12.5% |
| O=C(CCC1CCCC1)NCCn1nc(C2CCNC2)c2nccnc21 (stereo not given) | 1.74% | -35.4% |
| COCC1CN(Cc2ccc(C)o2)Cc2nnn(CC3CC3)c21 (stereo not given) | -0.416% | -35.9% |
| CCn1nnc2c1C(COC)CN(Cc1ccsc1)C2 (stereo not given) | -1.23% | -3.86% |
| CCOc1ccc(N2CCCN=C2NC(=O)c2ccccc2C)cc1 | 4.31% | -57.5% |

From ChEMBL document CHEMBL3988442, “University of Dundee, Small-Polar-MMV Screening Library” (2021)
